Data: ChEMBL document CHEMBL1961873, “Compounds: GSK PKIS; Assays: Nanosyn kinase panel” (2012)

Legend:
[1] = molecular target: CDK3/Cyclin E (Homo sapiens) (UniProt P24864+Q00526); settings: at 1 µM;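 note: each figure is a mean percent inhibition of the CDK3/cyclin E complex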
[2] = molecular target: Cyclin-dependent kinase 4 (Homo sapiens) (UniProt P11802); settings: at 0.1 µM
[3] = molecular target: Cyclin-dependent kinase 4 (Homo sapiens) (UniProt P11802); settings: at 1 µM
[4] = molecular target: Cyclin-dependent kinase 5 (Homo sapiens) (UniProt Q00535); settings: at 0.1 µM
[5] = molecular target: Cyclin-dependent kinase 5 (Homo sapiens) (UniProt Q00535); settings: at 1 µM
[6] = molecular target: Cyclin-dependent kinase 6 (Homo sapiens) (UniProt Q00534); settings: at 0.1 µM
[7] = molecular target: Cyclin-dependent kinase 6 (Homo sapiens) (UniProt Q00534); settings: at 1 µM
[8] = molecular target: Dual specificity protein kinase CLK2 (Homo sapiens) (UniProt P49760); settings: at 0.1 µM
[9] = molecular target: Dual specificity protein kinase CLK2 (Homo sapiens) (UniProt P49760); settings: at 1 µM
[10] = molecular target: Dual specificity protein kinase CLK3 (Homo sapiens) (UniProt P49761); settings: at 0.1 µM
Sequence of Dual specificity protein kinase CLK3 (Homo sapiens) (P49761 whole entry, looked up): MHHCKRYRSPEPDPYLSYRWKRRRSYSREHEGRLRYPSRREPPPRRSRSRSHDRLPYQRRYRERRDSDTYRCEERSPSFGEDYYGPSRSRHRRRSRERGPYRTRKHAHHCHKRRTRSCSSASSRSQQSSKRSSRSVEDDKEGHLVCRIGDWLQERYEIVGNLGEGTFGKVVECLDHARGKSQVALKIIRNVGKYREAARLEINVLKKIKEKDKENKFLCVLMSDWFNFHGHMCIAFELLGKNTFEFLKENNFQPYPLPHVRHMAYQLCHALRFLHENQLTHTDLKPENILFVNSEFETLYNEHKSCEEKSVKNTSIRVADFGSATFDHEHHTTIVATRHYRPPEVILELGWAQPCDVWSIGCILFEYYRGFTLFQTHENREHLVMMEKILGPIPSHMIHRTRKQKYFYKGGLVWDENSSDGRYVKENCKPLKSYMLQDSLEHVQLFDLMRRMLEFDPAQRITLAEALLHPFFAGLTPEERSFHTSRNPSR

Sequence of Cyclin-dependent kinase 5 (Homo sapiens) (Q00535 whole entry, looked up): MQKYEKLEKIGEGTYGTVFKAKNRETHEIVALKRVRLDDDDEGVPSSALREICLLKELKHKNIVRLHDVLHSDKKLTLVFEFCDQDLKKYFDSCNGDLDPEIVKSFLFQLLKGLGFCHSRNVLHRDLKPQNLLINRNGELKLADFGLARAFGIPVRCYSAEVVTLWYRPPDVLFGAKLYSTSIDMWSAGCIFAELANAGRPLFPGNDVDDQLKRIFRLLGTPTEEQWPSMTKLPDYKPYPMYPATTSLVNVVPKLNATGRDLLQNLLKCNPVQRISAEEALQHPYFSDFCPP
Sequence of Dual specificity protein kinase CLK2 (Homo sapiens) (P49760 whole entry, looked up): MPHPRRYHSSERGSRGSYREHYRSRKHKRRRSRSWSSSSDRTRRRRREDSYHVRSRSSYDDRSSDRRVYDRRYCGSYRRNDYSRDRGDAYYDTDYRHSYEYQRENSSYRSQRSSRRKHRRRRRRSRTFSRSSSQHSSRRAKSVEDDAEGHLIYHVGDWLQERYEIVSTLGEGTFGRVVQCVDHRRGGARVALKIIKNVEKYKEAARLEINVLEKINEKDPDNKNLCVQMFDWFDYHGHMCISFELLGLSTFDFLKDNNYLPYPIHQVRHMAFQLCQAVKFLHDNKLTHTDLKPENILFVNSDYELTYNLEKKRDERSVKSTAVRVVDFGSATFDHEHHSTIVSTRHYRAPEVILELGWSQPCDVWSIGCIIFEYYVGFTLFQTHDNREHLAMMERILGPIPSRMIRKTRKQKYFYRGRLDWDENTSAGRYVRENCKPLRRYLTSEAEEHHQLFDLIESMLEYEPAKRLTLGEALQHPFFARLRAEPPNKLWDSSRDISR
Sequence of Cyclin-dependent kinase 4 (Homo sapiens) (P11802 whole entry): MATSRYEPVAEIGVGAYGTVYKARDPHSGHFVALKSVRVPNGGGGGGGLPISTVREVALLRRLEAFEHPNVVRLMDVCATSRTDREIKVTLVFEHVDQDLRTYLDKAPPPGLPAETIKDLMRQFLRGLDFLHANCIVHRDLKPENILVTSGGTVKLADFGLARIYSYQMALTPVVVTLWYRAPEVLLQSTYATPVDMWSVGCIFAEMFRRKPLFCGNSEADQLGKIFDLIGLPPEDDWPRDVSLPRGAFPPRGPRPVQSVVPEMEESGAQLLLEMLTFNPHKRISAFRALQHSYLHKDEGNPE
Sequence of Cyclin-dependent kinase 6 (Homo sapiens) (Q00534 whole entry): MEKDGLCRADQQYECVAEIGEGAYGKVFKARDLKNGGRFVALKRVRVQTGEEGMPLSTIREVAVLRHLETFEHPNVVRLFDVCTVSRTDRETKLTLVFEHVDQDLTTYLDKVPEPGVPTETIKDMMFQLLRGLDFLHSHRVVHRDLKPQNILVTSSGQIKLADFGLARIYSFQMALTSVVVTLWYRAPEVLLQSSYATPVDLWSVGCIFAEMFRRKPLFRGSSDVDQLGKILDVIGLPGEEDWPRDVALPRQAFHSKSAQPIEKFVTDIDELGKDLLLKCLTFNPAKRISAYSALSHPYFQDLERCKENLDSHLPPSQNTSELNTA
Sequence of CDK3/Cyclin E (Homo sapiens) (P24864 whole entry, looked up): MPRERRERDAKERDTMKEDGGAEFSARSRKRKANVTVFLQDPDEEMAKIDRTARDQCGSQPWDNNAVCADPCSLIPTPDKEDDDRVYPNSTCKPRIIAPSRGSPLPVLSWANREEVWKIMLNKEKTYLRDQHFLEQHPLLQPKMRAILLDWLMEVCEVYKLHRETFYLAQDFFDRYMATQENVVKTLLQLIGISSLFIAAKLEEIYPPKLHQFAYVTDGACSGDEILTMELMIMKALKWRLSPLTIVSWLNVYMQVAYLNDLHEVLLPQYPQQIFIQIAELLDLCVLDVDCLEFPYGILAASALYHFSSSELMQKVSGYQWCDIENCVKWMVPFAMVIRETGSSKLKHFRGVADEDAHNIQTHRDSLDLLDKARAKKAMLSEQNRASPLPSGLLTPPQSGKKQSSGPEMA
Sequence of CDK3/Cyclin E (Homo sapiens) (Q00526 whole entry, looked up): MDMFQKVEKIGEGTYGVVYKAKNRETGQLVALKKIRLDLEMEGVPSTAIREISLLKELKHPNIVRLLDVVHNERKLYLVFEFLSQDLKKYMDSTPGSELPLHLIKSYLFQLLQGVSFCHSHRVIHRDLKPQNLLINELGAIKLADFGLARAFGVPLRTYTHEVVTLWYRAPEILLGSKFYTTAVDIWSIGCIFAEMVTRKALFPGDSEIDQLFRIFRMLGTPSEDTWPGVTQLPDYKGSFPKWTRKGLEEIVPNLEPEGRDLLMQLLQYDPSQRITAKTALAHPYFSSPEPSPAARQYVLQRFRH

Compound	inhibition [1]	inhibition [2]	inhibition [3]	inhibition [4]	inhibition [5]	inhibition [6]	inhibition [7]	inhibition [8]	inhibition [9]	inhibition [10]
CCCN1CCCC(c2ccc(Nc3nc(Nc4cc(F)ccc4C(N)=O)c4cc[nH]c4n3)c(OC)c2)C1 (stereo not given)	0.01%	3.53%	12.1%	0.43%	5.92%	-2.09%	8.41%	67.3%	93.8%	4.01%
COC(=O)c1cncc(/C=C/c2c(C)cc(O)cc2C)c1	-1.29%	2.45%	3.9%	1.02%	3.28%	4.33%	4.14%	-0.85%	2.84%	2.11%
FC(F)(F)c1ccc(-c2nn3ncccc3c2-c2ccnc(Nc3ccc4c(c3)OCCO4)n2)cc1	4.1%	5.36%	5.52%	5.49%	3.8%	3.25%	3.58%	2.1%	2.93%	5.98%
Cc1cc(Cl)cc2c1NC(=O)C2=NNc1ccc(S(N)(=O)=O)cc1	-0.36%	0.78%	3.56%	0.57%	2.28%	2.2%	3.46%	0.86%	2.34%	0.9%
COc1cc2ncnc(Nc3ccc(C)c(O)c3)c2cc1OC	-1.71%	4.46%	6.21%	0.92%	2.99%	-0.81%	4.49%	1.85%	0.29%	1.39%
O=S(=O)(CCOCc1ccc(-c2ccc3ncnc(Nc4ccc(OCc5cccc(F)c5)c(Cl)c4)c3c2)o1)c1ccccc1	-2.84%	0.35%	4.69%	4.26%	5.68%	0.17%	3.76%	-0.59%	1.39%	0.11%
Cc1ccc(C(=O)NC2CC2)cc1-c1ccc2[nH]ncc2c1	0.41%	-0.45%	1.78%	0.3%	2.44%	-4.81%	-2.84%	-1%	0.36%	-0.51%
NS(=O)(=O)c1cccc(-c2cc3ccncc3cc2OCc2ccccc2)c1	0.51%	3.55%	6.33%	1.96%	3.2%	-1.23%	10.9%	1.16%	1.27%	1.46%
COc1cc(/C=N/Nc2ncnc3c2cnn3C(C)C)ccc1O	27.6%	3.37%	18.7%	10.4%	46.2%	-4.82%	9.96%	3.4%	23.2%	5.21%
COc1cccc(-n2ncc3c(N/N=C/c4ccc(C)cc4)ncnc32)c1	-1.25%	3.51%	7.43%	2.17%	6.59%	-2.39%	-0.54%	-0.41%	6.42%	1.22%
COc1ccc2ncnc(Nc3ccc(OCc4ccccc4)cc3)c2c1	-1.97%	0.76%	0.15%	0.36%	0.72%	-0.31%	1.08%	1.07%	0.25%	0.35%
COc1cc(Nc2nccc(-c3cnn4ncccc34)n2)cc(OC)c1	74.3%	44.9%	78.5%	63%	90.1%	24.9%	76.1%	99.2%	99.9%	36.5%
Cc1ccc2c(-c3ccnc(Nc4cccc(C(F)(F)F)c4)n3)c(-c3ccccc3)nn2n1	-1.25%	4.12%	7.65%	2.11%	4.09%	-1.73%	1.79%	-0.15%	2.76%	0.65%
CN(C)C(=O)O[C@H]1CN[C@H](C#Cc2cc3ncnc(Nc4ccc(OCc5cccc(F)c5)c(Cl)c4)c3s2)C1	-2.05%	1.82%	1.04%	0.51%	0.96%	2.1%	4.47%	-0.97%	0.42%	1.51%
CN(C)CCCn1c(-c2nonc2N)nc2cnccc21	-0.71%	3.12%	4.13%	1.36%	1.99%	-4.78%	1.95%	2.66%	2.51%	1.05%
Nc1nccc(-c2c(-c3ccc(F)cc3)nn3cc(C(F)(F)F)ccc23)n1	-2.57%	0.37%	1.03%	0.43%	-0.54%	-0.93%	-0.06%	1.36%	-2.43%	-0.16%
Cc1cc(-c2ccccn2)cc(C)c1/C=C/c1cncc(-c2nn[nH]n2)c1	-2.71%	6.05%	8.73%	3.27%	5.72%	1.94%	5.55%	0.95%	1.77%	0.5%

Compound	inhibition [1]	inhibition [2]	inhibition [3]	inhibition [4]	inhibition [5]	inhibition [6]	inhibition [7]	inhibition [8]	inhibition [9]	inhibition [10]
COc1cccc(-n2ncc3c(N/N=C/c4ccc(S(C)(=O)=O)cc4)ncnc32)c1	20.8%	0.01%	20.4%	21%	59.2%	0.78%	25.6%	8.7%	18.4%	-0.53%
C[C@@H](Oc1cc(-n2cnc3ccc(OC[C@@H](O)CO)cc32)sc1C(N)=O)c1ccccc1Cl	1.56%	-0.86%	0.89%	0.29%	1.88%	-1.79%	-0.4%	1.72%	7.52%	0.13%
CN(c1ccc(NC(=O)Nc2ccc(OC(F)(F)F)cc2)cc1)c1ccnc(Nc2cccc(S(N)(=O)=O)c2)n1	3.98%	0.85%	6.76%	0.45%	5.8%	2.09%	27.4%	1.61%	-2.84%	0.59%
CS(=O)(=O)Nc1cccc(-c2ccc3c(NC(=O)C4CC4)n[nH]c3c2)c1	3.8%	0.3%	2.88%	0.92%	2.86%	-5.62%	6.33%	2.8%	3.81%	-0.87%
OCc1ccc(-c2nc(-c3ccccn3)c(-c3ccc4c(c3)OCO4)[nH]2)cc1	1.76%	2.89%	3.75%	0.69%	1.21%	-1%	2.55%	1.74%	4.27%	1.94%
CCn1c(-c2nonc2N)nc2ccc(F)cc21	-3.51%	1.9%	2.11%	0.58%	0.39%	1.33%	2.18%	2.5%	0.59%	2.12%
NS(=O)(=O)c1cccc(Nc2cc(-c3ccc(F)cc3)n[nH]2)c1	36.7%	1.88%	10%	5.52%	31.4%	10.5%	52.5%	1.65%	1%	1.43%
c1ccc(Cc2nc3ccc(Nc4ncnc5ccccc45)cc3[nH]2)cc1	1.71%	4.29%	5.27%	3.52%	5.74%	6.78%	8.79%	1.26%	2%	2.76%
O=C1Nc2ccc(-c3cccnc3)cc2C1=Cc1cc(Br)c(O)c(Br)c1	2.98%	3.31%	3.8%	1.01%	1.79%	5.85%	6.68%	32.2%	84.6%	7.23%
CN(C)C(=O)O[C@@H]1CN[C@@H](C#Cc2cc3ncnc(Nc4ccc(OCc5cccc(F)c5)c(Cl)c4)c3s2)C1	-1.66%	2.09%	1.46%	0.54%	1.24%	-6.37%	0.91%	0.95%	-0.08%	-0.16%
Cc1ccc(NC(=O)CC2CC2)cc1-c1ccc(C(=O)NCC2CC2)cc1	-2.46%	1.69%	2.18%	0.04%	0.76%	1.72%	1.87%	0.47%	0.08%	1.44%
Cc1ccc(Nc2ccnc(Nc3cccc(C(N)=O)c3)n2)cc1O	4.71%	-2.5%	1.32%	-3.13%	1.46%	-1.97%	-0.13%	1.32%	6.94%	-0.76%
CCn1c(-c2nonc2N)nc2c(C#CC(C)(C)O)nc(OCCNC)cc21	-2.48%	5.94%	6.73%	1.64%	1.77%	-0.39%	-2.07%	1.52%	3.81%	-0.84%
[O-][S+]1CCN(Cc2ccc(-c3ccc4ncnc(Nc5ccc(OCc6ccccc6)c(Cl)c5)c4c3)o2)CC1	-1.44%	0.13%	3.22%	0.19%	0.51%	-0.89%	0.14%	-0.72%	0.49%	0.43%
CCS(=O)(=O)c1ccc(OC)c(Nc2ncc(-c3cccc(OC)c3)o2)c1	3.18%	1.8%	3.35%	0.02%	1.71%	3.87%	5.07%	34.8%	86%	2.36%
COc1cc2ncnc(Nc3ccc4c(cnn4Cc4ccccc4)c3)c2cc1OC	-1.25%	1.5%	5.06%	4.4%	6.81%	-3.86%	-2.1%	-0.74%	0.84%	1.15%
Cc1ccc2c(-c3ccnc(Nc4ccc5c(c4)OCCO5)n3)c(-c3ccc(C(F)(F)F)cc3)nn2n1	-3.94%	0.65%	1.74%	0.21%	1.41%	-0.74%	-1.75%	1.25%	-0.4%	1.41%
